Only some compounds are listed: those with a hit (about 1.2% of all), similar ones and a draw of the others.
CCT modulator: cytosolic chaperonin activity modulation. purified chaperonin ATPase assay, HTRF ADP detection, 30 min. 360,000 tested, 0.3% active. AID 651819. activity change, % (concentration not given with the values), hits read low; in the data active = activity change below about -30%
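ATPase activity: ADP formed was measured by HTRF Transcreener (665/615 nm ratio) after 30 min at 37 deg C with 10 uM ATP. Compounds screened at one 76 uM concentration against 40 or 20 nM TRiC in Tris pH 7.4/KCl/MgCl2/DTT buffer.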
Six1-Eya2 blk: inhibitors of human Six1/Eya2 interaction | AlphaScreen GST-Six1/His-Eya2 binding, biochemical; stronger effect = lower value | activity change, % (test concentration not listed) | 360,000 tested, 0.56% active | AID 651725
Target sequence (O00167 whole entry, looked up): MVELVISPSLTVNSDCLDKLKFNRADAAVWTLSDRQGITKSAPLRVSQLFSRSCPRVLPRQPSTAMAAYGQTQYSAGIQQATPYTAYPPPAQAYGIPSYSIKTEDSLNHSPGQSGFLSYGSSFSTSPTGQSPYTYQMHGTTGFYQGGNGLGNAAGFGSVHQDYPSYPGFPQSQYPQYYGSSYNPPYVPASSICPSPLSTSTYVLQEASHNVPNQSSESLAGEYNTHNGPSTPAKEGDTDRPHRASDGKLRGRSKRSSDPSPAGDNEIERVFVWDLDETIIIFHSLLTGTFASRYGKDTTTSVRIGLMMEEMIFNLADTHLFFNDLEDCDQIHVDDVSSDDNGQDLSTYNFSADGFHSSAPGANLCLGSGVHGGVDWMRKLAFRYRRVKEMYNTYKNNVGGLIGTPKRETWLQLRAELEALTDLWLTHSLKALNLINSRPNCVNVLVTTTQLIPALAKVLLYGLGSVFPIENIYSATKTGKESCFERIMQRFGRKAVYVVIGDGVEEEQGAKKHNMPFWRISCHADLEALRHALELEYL
Target sequence (Q15475 whole entry, looked up): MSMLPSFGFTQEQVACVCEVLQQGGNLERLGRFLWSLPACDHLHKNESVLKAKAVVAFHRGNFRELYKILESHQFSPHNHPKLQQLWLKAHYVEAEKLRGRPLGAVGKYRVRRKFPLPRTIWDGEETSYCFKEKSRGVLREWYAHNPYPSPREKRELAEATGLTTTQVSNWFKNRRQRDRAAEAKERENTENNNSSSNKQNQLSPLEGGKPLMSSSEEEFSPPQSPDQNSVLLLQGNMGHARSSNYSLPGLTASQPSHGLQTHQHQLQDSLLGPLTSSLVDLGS
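Compounds are tested against tagged Six1 and Eya2 proteins bridged by glutathione donor and nickel acceptor beads; after a one-hour incubation at 37 °C without light, AlphaScreen emission is recorded.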
CtBP-E1A blk: blocks the CtBP interaction with E1A. activity change, % (concentration not given with the values). 340,000 tested, 0.49% active. AlphaScreen GST-E1A/His-CtBP binding, 1536-well; stronger effect = lower value
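AlphaScreen with 125 nM GST-E1A and 125 nM His-CtBP (5X stocks) in Tris pH 8.0, 300 mM NaCl, BSA, Tween 20, TCEP. Compounds preincubated 2 h at 37 deg C, then glutathione donor/nickel acceptor beads added for 1 h at 37 deg C in dark.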
pAkt inh: blocks phosphorylation of Akt | Neuro2A IGF-stimulated pAkt S473 HTRF, 20 min; stronger effect = lower value | activity change, % for hits at 50 µM | 360,000 tested, 0.32% active; in the data active = activity change below about -80%; inconclusive = mostly about -51% to -80%
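Neuro2A cells in DMEM with 0.5% FBS, overnight at 37 deg C, given compound at single 50 µM final, then IGF (6 nM final) for 20 min at 37 deg C. Lysed; phospho-Akt Ser473 by HTRF after 24 h, 665/615 ratio.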
An asterisk follows results filed as active; i = inactive; u = inconclusive; x = not tested or not shown. Rule as the data show it, unless noted: active = activity change below about -65%; inconclusive = mostly about -30% to -63%; inactive = weaker than that. % is scaled to controls: 0 for no effect and ±100 for the full control effect.

SMILES | CCT modulator | Six1-Eya2 blk | CtBP-E1A blk | pAkt inh
COC(=O)c1ccc(NC(=O)N2CCOCC2)cc1 | -1 | -1 | 1 | -121%*
CC(C)Sc1nc2c(cnn2-c2ccccc2)c(=O)[nH]1 | -47* | 3 | -8 | i
CCOc1ccc(CCNC(=O)CN2C(=O)NC3(CCCC3)C2=O)cc1OCC | -3 | 1 | 2 | i
Brc1ccc(-c2nn3c(-c4ccccn4)nnc3s2)o1 | -1 | -77* | -78* | i
NC(=O)C1CCN(C(=O)C2CCC(=O)N(CC3CCCCC3)C2)CC1 (stereo not given) | 0 | 1 | 5 | i
CCCCNC(=O)C1CC(=O)N(CCc2ccc(C)cc2)C1 (stereo not given) | -2 | 4 | 3 | i
NC(c1csc(Nc2ccc(C(=O)NCCCO)cn2)n1)C1CCCCC1 (stereo not given) | 0 | u | u | i
CSc1nncc(/C(C)=N/O)n1 | -57* | 3 | 2 | i
N/C(=N\NC(=O)Nc1ccc(Cl)cc1)c1ccccn1 | 2 | u | -76* | i
N#Cc1cccc(C(=O)OCC(=O)NC(=O)NC2CCCCC2)c1 | -42* | 1 | -1 | i
CCCN(CCC)S(=O)(=O)c1ccc(C(=O)Nc2nc(-c3ccccc3)c(C(=O)OCC)s2)cc1 | -3 | 10 | 5 | i
COc1ccc(/C=C/C(=O)N(C)c2ccccc2C(=O)O)cc1 | 0 | 7 | -1 | i
COc1ccc2nc(CNC(=O)C3CCC(=O)N(CCc4ccccc4)C3)[nH]c2c1 (stereo not given) | -56* | 1 | 0 | i
O=S(=O)(NCc1ccc(Cl)cc1)NCc1ccccc1F | -3 | 1 | -6 | i
CCCn1c(NCc2c[nH]c3ccccc23)nc2ccccc21 | -1 | -9 | -5 | i
CSc1nc(C)cc(OCC(=O)N/N=C/c2ccccc2O)n1 | -3 | -68* | -69* | i
NNc1nccc(Nc2ccccc2C(=O)O)n1 | 0 | -90* | -67* | i
CCN1C(=O)[C@H]2[C@@H](c3ccc(-c4ccc(Cl)c(Cl)c4)c(OC)c3)N3CCCC[C@@]3(C(=O)OC)[C@H]2C1=O | -1 | -5 | x | i
COc1ccccc1NC(=O)Nc1nc(C(N)Cc2ccc(Cl)cc2)cs1 (stereo not given) | -4 | -2 | -20 | i
CC(C)C(=O)Nc1ccc(-c2nc3ccccc3c(=O)o2)cc1 | -2 | -76* | u | i
CC(C)(CC(=O)O)CC(=O)Nc1cc(C(F)(F)F)cc(C(F)(F)F)c1 | -1 | 5 | -2 | i
C/C(=N\NC(=O)CNC(=O)c1cccnc1)c1cccc(O)c1 | 0 | -9 | x | i
Oc1ccc(/C=N/NC(=S)NCc2ccco2)cc1 | -2 | -6 | -5 | -116%*
O=C(O)c1ccccc1NC(=O)C(Cc1ccccc1)N1C(=O)c2ccccc2C1=O (stereo not given) | -32* | -4 | x | i
CC(=O)Nc1c([N+](=O)[O-])cc2c3c(cccc13)CC2 | 0 | -3 | 0 | i
SMILES | CCT modulator | Six1-Eya2 blk | CtBP-E1A blk | pAkt inh
C/C=C/c1ccc(OCCCNC)c(OC)c1 | -12 | -1 | -2 | -119%*
Cc1ccc(CNC(=O)CNC(=O)c2ccc(C(C)(C)C)cc2)n1C | 0 | -10 | 0 | i
CCOC(=O)CSc1nnc([C@H](C)NC(=O)OC(C)(C)C)o1 | 0 | 0 | 3 | -115%*
CCOC(=O)CSc1nc2cc3c(cc2cc1C#N)OCCO3 | -39* | 14 | 2 | i
Cc1ccc(C)c(CNc2ccc(S(=O)(=O)N3CCCCC3)cc2)c1 | -4 | 2 | x | i
Clc1ccc(C#Cc2cccnc2)cc1 | 0 | 7 | 10 | i
CCOc1nc(C)ccc1-c1noc(-c2ccncc2)n1 | -3 | 5 | -1 | i
CCOC(=O)/C(C#N)=N/Nc1c(C)n(C)n(-c2ccccc2)c1=O | -2 | -13 | -7 | i
Ic1ccc(N2CCN(Cc3c[nH]c4ncccc34)CC2)cc1 | -1 | -13 | -20 | i
O=C(CN1C(=O)CCC1=O)Nc1ccc(Br)cc1 | 0 | 3 | 13 | -103%*
CCN(CC)S(=O)(=O)c1ccc(NC(=O)COC(=O)CNS(=O)(=O)/C=C/c2ccccc2)cc1 | -2 | -14 | -81* | i
CC(=O)COC(=O)C1=NN(c2ccccc2)C(=O)CC1 | 0 | 15 | 0 | i
Cn1nc([N+](=O)[O-])nc1N1CCOCC1 | -44* | 4 | -11 | i
Fc1ccc(CNc2ccc(N3CCN(Cc4ccccc4)CC3)cc2)cc1 | 0 | -72* | -74* | i
O=C(NC(=S)NNC(=O)c1ccc(Cl)cc1Cl)c1cccnc1 | -1 | 0 | -10 | i
Cc1cc(C(=O)Nc2c(F)c(F)c(F)c(F)c2F)n(-c2ccccc2)n1 | -3 | u | -20 | i
Cc1ccc(/C=C/C(=O)NC2CCCCCCC2)o1 | -1 | -3 | -12 | i
CNc1cc(C)nc(-n2nc(C)cc2C)n1 | 0 | 1 | 0 | i
COc1ccc(/C=N/Nc2cc(C)nc(-n3nc(C)cc3C)n2)c(OC)c1 | 0 | -76* | -73* | i
CC(C)(C)n1ncc2c(=O)n(CC(=O)OCc3ccccc3)cnc21 | 0 | 12 | 3 | i
Oc1c(C(Nc2cccc(C(F)(F)F)c2)c2ccncc2)ccc2cccnc12 (stereo not given) | -2 | -92* | -94* | i
COc1ccccc1NC(=O)Nc1nc(C(N)Cc2ccccc2)cs1 (stereo not given) | -30* | -11 | -10 | i
COc1ccc(C(=O)OCC(=O)NCc2ccc3c(c2)OCO3)cc1S(=O)(=O)N1CCOCC1 | 0 | -4 | 28 | i
CC(=O)Nc1ccc(OC(=O)N2CCCC2)cc1 | 0 | 1 | x | i
Cn1cccc([N+](=O)[O-])c1=O | 2 | 21 | 0 | i
SMILES | CCT modulator | Six1-Eya2 blk | CtBP-E1A blk | pAkt inh
Cc1cccc(NC(=S)N2CCC(NC(=O)c3cccc(F)c3)CC2)c1 | -3 | 12 | 1 | i
CCOc1ccc(C(=O)OCC(=O)Nc2cccnc2Cl)cc1OCC | -1 | -3 | -5 | i
Cc1ccc(C)c(NC(=S)c2ccc3ccccc3n2)c1 | -2 | u | u | i
CC(=O)Sc1nc(-c2ccccc2)[nH]c1S(=O)(=O)c1ccc(C)cc1 | 1 | 0 | -3 | i
CC1=C/C(=C(/c2cc(C)c(O)c(Br)c2)c2ccccc2S(=O)(=O)O)C=C(Br)C1=O | -2 | -73* | -69* | i
CSc1nc(-c2ccc(Cl)cc2Cl)[nH]c(=O)c1C#N | 2 | -72* | u | i
Cc1ccc(N2NC(=O)/C(=C/c3ccc(-c4ccc(Cl)c(C(=O)O)c4)o3)C2=O)cc1C | -3 | 6 | 4 | i
